# Bioassay records (PubChem BioAssay)
# FBW7 act – human FBW7 E3 ligase activation, primary screen; Q969H0; AlphaScreen FBW7–phospho-cyclin E peptide binding, activator screen; normalized activity (activation), % at 26.1 µM; hit rate 0.13% among 650,000; in the data active = normalized activity above about 1.9%;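 note: purified mutant Fbw7 with reduced substrate affinity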
# GPR151 activ – human GPR151 activation; hit rate 1% among 650,000; activation, % at 11.2 µM; Q8TDV0; AID 1508602; PathHunter beta-arrestin GPR151 cells, luminescence; in the data active = activation above about 4.9%;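 note: 0% = median of compound wells and 100% = cells with positive control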
# Target sequence (Q8TDV0 whole entry, looked up): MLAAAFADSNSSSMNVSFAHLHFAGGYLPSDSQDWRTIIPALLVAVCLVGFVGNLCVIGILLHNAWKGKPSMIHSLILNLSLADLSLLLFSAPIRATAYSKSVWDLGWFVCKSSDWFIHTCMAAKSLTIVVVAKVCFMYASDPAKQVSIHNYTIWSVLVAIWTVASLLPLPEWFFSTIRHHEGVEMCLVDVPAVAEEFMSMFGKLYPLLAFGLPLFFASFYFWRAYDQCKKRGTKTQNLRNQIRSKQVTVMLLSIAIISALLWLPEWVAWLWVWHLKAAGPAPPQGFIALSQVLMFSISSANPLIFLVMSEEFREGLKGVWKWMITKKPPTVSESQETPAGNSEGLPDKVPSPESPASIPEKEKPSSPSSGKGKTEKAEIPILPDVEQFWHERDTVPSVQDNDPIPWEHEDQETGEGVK
# TEAD-YAP block – TEAD-YAP interaction inhibition. hit rate 1.4% among 640,000. AID 1259422. HEK-TIYL cells, TEAD-Gal4/YAP UAS-luciferase luminescence. inhibition, % at 9.12 µM; in the data active = inhibition above about 32%;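 note: 0% = median of test compound wells and 100% = reference inhibitor wells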
# MITF inh – inhibitors of human MITF; O75030; AlphaScreen MITF homodimerization, bead proximity signal; inhibition, % at 2.6 µM; hit rate 0.91% among 650,000; AID 1259374; in the data active = inhibition above about 50%;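 note: 0% = vehicle wells with protein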
# An asterisk follows results filed as active. Most compounds without a hit are left out; they make up all but 3.5% or so of the library.
SMILES,FBW7 act,GPR151 activ,TEAD-YAP block,MITF inh
CC(=O)Nc1ccc(Nc2nc(-c3ccc(C(N)=O)cc3)nc3c2ncn3-c2ccsc2)cc1,0.1,-1.9,39.1*,-6.0
CC1CCCN(c2cc(NCC(=O)O)c3c4c(onc24)-c2ccccc2C3=O)C1 (stereo not drawn),-0.6,-1.5,67.4*,58.8*
Clc1ccc2nc(C3CCN(Cc4nnnn4Cc4cccs4)CC3)[nH]c2c1,-0.1,-0.9,35.5*,12.1
O=C(c1ccccc1)N(NC(=O)C(O)(c1ccccc1)c1ccccc1)C(c1ccccc1)c1ccccc1,-0.1,-1.7,-4.2,-14.9
Oc1ccc(CCNc2nc(Nc3ccccc3)nc3c2ncn3-c2ccsc2)cc1,0.0,-0.2,38.4*,-113.3
COc1ccc(-c2cc(NCc3cccc(C(F)(F)F)c3)nc(N)n2)cc1,0.4,0.3,3.3,8.7
CCOc1cc(CN2CCCCC2)ccc1OC,0.2,0.9,10.0,2.2
Cc1ccc2nc(-c3ccc(NC(=O)c4ccc(I)cc4)cc3)oc2c1,0.0,-2.2,-1.5,-13.2
Fc1ccc(CN2CCC(N3CCN(Cc4ccccc4)CC3)CC2)cc1,0.3,0.2,11.1,43.1
CC1CCN(S(=O)(=O)c2ccc(NC(=O)/C=C/c3ccc4c(c3)OCO4)cc2)CC1,0.2,0.0,43.7*,13.5
CCc1cccc(NS(=O)(=O)c2ccc3c(c2)n(C)c(=O)n3C)c1,0.3,1.1,24.9,3.4
CCN(CC)c1ccc(CN2CCc3nnc(CNS(=O)(=O)C(C)C)n3CC2)cc1,-0.1,1.4,0.2,17.2
COc1cc(NC(=O)c2cc(Cl)ccc2[N+](=O)[O-])c(OC)cc1Cl,-0.2,1.1,5.8,-0.3
COc1ccc(-c2cc(O)c3c(C)oc(C)c3c(=O)c2)cc1,-0.3,0.4,4.3,0.7
O=C(c1ccccc1F)N1CCN(C2CCCCC2)CC1,0.1,2.8,-0.3,35.6
COC(=O)c1sc(NC(=O)CSc2ncccc2-c2nc3ccccc3[nH]2)nc1C,0.0,1.8,0.5,10.2
Cc1ccn2c(-c3csc(Nc4ccc(N(C)C)cc4)n3)c(C)nc2c1,-0.7,0.9,54.0*,12.4
CC(C)CC1=NN(C(=O)c2ccc(O)cc2)C(O)(C(F)(F)F)C1 (stereo not drawn),0.0,3.9,2.4,2.1
Cc1ccc(Nc2nc(-c3c(C)nc4cc(C)ccn34)cs2)c(C)c1,-0.1,-1.0,41.7*,-1.3
OCCCNc1ccc2ncc(-c3cccc(O)c3)n2n1,-0.4,-0.1,72.0*,-10.8
CC(=O)c1ccc2c(c1)[C@@H]1C=CC[C@@H]1[C@H](c1ccncc1)N2,-0.6,0.1,-50.5,6.2
COc1ccc(N2CCN(C3CCCN(Cc4ccsc4)C3)CC2)cc1 (stereo not drawn),-0.1,-0.4,-1.1,-11.1
Nc1ccc(-c2cnc3c(N4CCN(C(=O)c5ccco5)CC4)nccn23)cc1,-0.3,-1.2,-59.8,-7.7
Cc1ccc(-c2csc3ncn(CC(=O)N4CCC(C)CC4)c(=O)c23)cc1,0.1,-0.5,5.0,10.6
O=C(N/N=C/c1cc(Br)ccc1O)c1ccc(F)cc1,-0.1,1.3,76.3*,11.7
SMILES,FBW7 act,GPR151 activ,TEAD-YAP block,MITF inh
Cc1nn(C(=O)c2cccs2)c(N)c1-c1ccccc1,0.0,1.3,-68.8,6.1
CCN1CCN(C(c2cc3ccc(C)c(C)c3[nH]c2=O)c2nnnn2C(C)(C)C)CC1 (stereo not drawn),-0.1,-1.3,-5.5,5.0
O=C(N1CCCCC1)n1nnc2ccccc21,0.6,-0.5,74.8*,1.7
O=C(CSc1cnc2ccccc2n1)c1ccc(F)cc1,-0.2,-2.4,49.2*,3.7
COc1cccc(C2=NS(=O)(=O)N(C)C(C(=O)NC(C)(C)C)=C2)c1,0.8,-1.5,12.7,20.1
Cc1cc([N+](=O)[O-])nn1CC(=O)NCc1ccc(F)cc1C(F)(F)F,-0.1,-0.7,44.3*,9.6
COc1ccc(-c2nc3ccccc3c(=O)n2-c2nc3ccccc3n2C)cc1,0.4,-0.4,87.8*,-9.3
Cc1ccc(Nc2nc(-c3cccnc3)cs2)c(C)c1,0.1,-3.5,48.6*,11.6
Cc1cc(NC(=O)CSc2nc3ccccc3c(=O)n2NC(=O)c2ccccc2)n[nH]1,-0.3,-3.5,47.0*,-2.9
O=C(N/N=C/c1cc(Cl)cc(Br)c1O)c1ccccc1O,-0.2,0.7,56.7*,26.9
COc1cc(CN2CCCCCC2)c([N+](=O)[O-])cc1OC,0.0,1.7,1.1,19.6
CCOc1ccc2c(c1)C(C)=CC(C)(C)N2S(=O)(=O)c1ccc(Cl)cc1,-0.1,-0.1,60.3*,5.2
COc1cc(CNC(=O)c2c(C(F)(F)F)nc3c(OC)cccn23)cc(OC)c1OC,1.9*,-0.6,-0.1,11.3
COc1ccccc1NC(=O)c1ccccc1NC(=O)c1cc(OC)c(OC)c(OC)c1,0.0,1.2,54.9*,3.5
COc1ccc(NC(=O)c2ccc(N3CC4CC(C3)c3cccc(=O)n3C4)c(NC(=O)c3ccc(Br)o3)c2)cc1Cl (stereo not drawn),-0.2,-0.2,-9.5,-3.9
COc1cc2ccccc2cc1C(=O)Nc1ccc(NC(=O)c2ccc(C(C)(C)C)cc2)cc1,0.8,-0.1,4.3,18.4
Cc1nc(SCC(=O)c2cc(C)n(-c3cccc(C(F)(F)F)c3)c2C)c2c3c(sc2n1)CCC3,-0.1,-0.5,-5.3,-10.3
Cc1cc2c(N3CCN(Cc4ccc5c(c4)OCO5)CC3)ncnc2s1,0.0,1.1,45.5*,17.3
COC(=O)c1cc(-c2ccc(OC)cc2)no1,1.9*,2.8,-4.6,-3.4
COCCCNc1nccn2c(-c3cccc(O)c3)cnc12,-0.6,-0.8,50.9*,5.3
Cc1ccc2cc(-c3nc4ccccc4[nH]3)c(=O)oc2c1,2.4*,-2.6,-18.7,21.2
COc1ccc2c(c1)c(CC(=O)Nc1ncccc1C)c(C)n2C(=O)c1ccc(Cl)cc1,0.0,0.5,6.3,16.5
CCOC(=O)c1cc(-c2ccc(N(CC)CC)cc2)no1,5.3*,-0.3,-57.8,11.2
COc1cccc(/C=N/NC(=S)Nc2cccc(F)c2)c1O,-0.2,-0.4,40.2*,57.7*
COc1ccc(/C=C2\SC(=O)N(CO)C2=O)c(OC)c1,0.0,2.1,-10.8,15.4
SMILES,FBW7 act,GPR151 activ,TEAD-YAP block,MITF inh
Cc1ccc(CC(=O)Nc2nc3c(s2)CCCC3)cc1,0.0,-0.5,26.2,-9.1
O=C1CSC(=O)N1Cc1c(Cl)cccc1Cl,2.2*,0.1,13.7,19.0
COCc1cc(CN2CCN(c3ccccc3OC)CC2)c(O)c2ncccc12,-0.5,4.4,41.9*,106.5*
COc1cc(Br)c(C2CC(=O)Nc3ccc4ccccc4c32)cc1OC (stereo not drawn),0.1,-0.2,1.1,15.3
COC(=O)c1ccc2c(=O)[nH]c3c(C(=O)Nc4ccc(OC)c(OC)c4)sc(=S)n3c2c1,-0.1,-0.6,-12.5,2.4
O=C(CN1CCCc2ccccc21)N/N=C/c1ccco1,0.0,-1.9,67.7*,-8.3
CCOC(=O)c1c(NC(=O)CSc2nnc3c4ccccc4n(CCc4ccccc4)c3n2)sc2c1CCN(C)C2,-0.1,0.8,-4.3,-13.7
O=C1N=C(N2CCOCC2)S/C1=C/c1cccc2ccccc12,-0.1,0.4,-33.8,7.2
Cc1ccoc1C(=O)Nc1ccc2ccccc2c1,0.0,-9.1,40.6*,8.2
CCc1ccccc1NC(=S)N(Cc1ccc(C)cc1)Cc1ccco1,-0.1,0.3,3.2,6.1
COC(=O)c1c(NC(=S)Nc2cnccn2)sc2c1CCC(C)C2 (stereo not drawn),-0.2,1.6,-2.2,1.4
